The record followed here is publication PMC8384837, “Expanding the binding specificity for RNA recognition by a PUF domain”.

This experiment deals with PUM1 PUF domain R3-VFG (Homo sapiens, UniProt Q14671 828-1176, C935V;R936F;Q939G). Nature of the experiment: yeast three-hybrid, YBZ-1, SC-Leu-His + 0.5 mM 3-AT, 4 days. As to conditions: tags: N-Gal4 AD-HA kept; label: inside an RPR1-promoter hybrid RNA with tandem MS2 sites; ssRNA. An outline of the steps:
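Repeat regions from input (SC-Leu) and selection (SC-Leu-His + 0.5 mM 3-AT) plates were PCR-amplified and Illumina-sequenced after four days of growth. The cells were strain YBZ-1 with a LexA–MS2 coat fusion and a HIS3 reporter, co-expressing Pumilio-1 PUF domain libraries and matching RNA elements from a centromeric plasmid. The interaction score is the log change in variant frequency from input to selection, taken in log2 with a pseudocount of 1 for absent variants.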
In the case of “GGCUAGAACUAGUGGAUCCCCCGGCGCCCGGCGGCUCGAGCCCGGGUAAGUGUAAAUAGUCUGCAUGCCGCCGGGCGCCAUGCCUGCAGGUCGACUCUAGAAAACAUG”, the binding signal was 3.82 log2 enrichment (interaction score).
For the sequence “GGCUAGAACUAGUGGAUCCCCCGGCGCCCGGCGGCUCGAGCCCGGGUAAGUGUAAUUAGUCUGCAUGCCGCCGGGCGCCAUGCCUGCAGGUCGACUCUAGAAAACAUG”, the binding signal was 4.61 log2 enrichment (interaction score).
“GGCUAGAACUAGUGGAUCCCCCGGCGCCCGGCGGCUCGAGCCCGGGUAAGUGUAAGUAGUCUGCAUGCCGCCGGGCGCCAUGCCUGCAGGUCGACUCUAGAAAACAUG”: the binding signal was 1.68 log2 enrichment (interaction score).
